According to PubChem BioAssay (NCI):
This is part of a sample that, as a whole, favours compounds with a hit. Of some 83,000 tested, about 20% had one in any assay.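 Results are percent growth after 48 hours of single-concentration exposure. 100 means growth as in untreated cells, lower positive values show inhibition; negative values down to -100 show cell death.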 The source made the active and inactive calls. How the source made its calls: active means growth percent below 10; inactive means the rest.

The molecules below were run on HL-60(TB) leukemia (assay: NCI-60 one-dose screen, 48 h (100 = growth as untreated, 0 = no growth, -100 = all killed)). Conditions: 10 µM unless noted.
In the case of `COc1ccc2nc3cc(Cl)ccc3c(N3CCN(c4nccc(NCc5ccccc5)n4)CC3)c2c1`, the growth is reported as 61.7% (inactive). With `COc1cc2nc(Cl)nc(Nc3cccc(C(=O)/C=C/c4ccc(F)cc4)c3)c2cc1OC` the growth was 62.1% (inactive). `Cc1ccc(C)c(NC(=O)c2sc3c(=O)[nH]cnc3c2C)c1` was tested, and the growth was 65.4% (inactive). For `S=C=NP1(N=C=S)=NP(N=C=S)(N=C=S)=NP(N=C=S)(N=C=S)=NP(N=C=S)(N=C=S)=N1` (stereo not given), the growth was 60.7% (inactive). In the case of `CCCCCCCCN(CCCCCCCC)C(=O)CCl`, the growth is reported as 105% (inactive). In the case of `CN(C)CCC=C1c2ccccc2C(C)(C)c2ccccc21`, the growth is reported as 85.5% (inactive). In the case of `Clc1ccc2c(NCCCNC3CCCCC3)ccnc2c1`, the growth is reported as 96.1% (inactive). With `Nc1ccc2cc3ccc(N)cc3nc2c1` the growth was 110% (inactive). For `C=C1C(=O)O[C@H]2[C@H]1CC/C(COC(=O)c1ccc(Br)cc1)=C\CC[C@@]1(C)O[C@@H]21`, the growth was -45.6% (active). With `O=C1C=CN2C(=O)CC=CC2[C@@H]1O` (stereo not given in full) the growth was 98.1% (inactive). In the case of `COc1ccc(C(=O)n2nc(/C=C/c3ccc(O)c(OC)c3)cc2/C=C/c2ccc(O)c(OC)c2)cc1`, the growth is reported as -15.6% (active). For `O=C(Nc1ccc(C(=O)Nc2ccc(C3=NCCCN3)cc2)cc1)Nc1ccc(C2=NCCCN2)cc1`, the growth was 44.2% (inactive). For `Clc1cc(Cl)cc(-c2cnc3nonc3n2)c1`, the growth was 10.9% (inactive). `COc1cc2c(c(OC)c1OC)C(=O)CC(c1cccc(C(=O)Nc3ccc(Br)cc3)c1)O2` (stereo not given) was tested, and the growth was 13.8% (inactive). For `COc1ccccc1/C=C1\Oc2cc(OCCN3CCCC3)ccc2C1=O`, the growth was 97.1% (inactive). `CN(C)c1ccc(/C=C\N=Nc2ccc(Br)cc2)cc1` was tested, and the growth was 16.6% (inactive). In the case of `Cc1nccc2c3ccc(OCc4cn(-c5ccc(Br)cc5)nn4)cc3n(CCCc3ccccc3)c12`, the growth is reported as 46.1% (inactive). `COC(=O)c1oc2c(C(=O)/C=C/c3ccc(OC)cc3)c(OCCN3CCOCC3)ccc2c1C` was tested, and the growth was -24.1% (active). For `COc1cc2oc3cc(C)oc(=O)c3c2cc1OC`, the growth was 80.3% (inactive). For `N#CC1=C(N)Oc2c(ccc3ccccc23)C1c1ccccc1` (stereo not given), the growth was -22.3% (active). For `Cc1cc(N)ccc1-c1ccc(N)cc1C`, the growth was 84.6% (inactive). In the case of `COc1ccc2c3c(c4ccccc4cc13)C(=O)N(CCN(C)CCN)C2=O`, the growth is reported as -58.1% (active). For `Cn1nc(C(F)(F)F)cc1-c1c[nH]c(OCc2ccc(Cl)cc2)c(-c2ccc(Cl)c(C(F)(F)F)c2)c1=O`, the growth was -28% (active). In the case of `Cc1cccc(NC(=O)Nc2ccc(-n3cnc4cc(-c5ccc(O)cc5)ccc43)cc2)c1`, the growth is reported as 8.69% (active). In the case of `COc1ccc2c(c1)C(C)Cc1c(ncnc1-n1cnc3ccccc31)N2C` (stereo not given), the growth is reported as -5.85% (active). With `Brc1cccc(-c2nc(-c3ccc4c(c3)OCCO4)co2)c1` the growth was 29.1% [25 µM] (inactive). `COc1ccc(/C=C(\C#N)n2nnc3cc(F)c(F)cc32)c(OC)c1OC` was tested, and the growth was 10.4% (inactive). For `[2H]C1([2H])NC([2H])([2H])C([2H])([2H])N(c2ccc(Nc3ncc4cc(C(=O)N(C)C)n(C5CCCC5)c4n3)nc2)C1([2H])[2H]`, the growth was 22.7% (inactive). For `Nc1cc(C(=O)O)cc(-n2c(O)c(C=C3N=c4ccccc4=N3)sc2=S)c1`, the growth was 101% (inactive). With `NS(=O)(=O)c1cnccc1Sc1ccncc1S(N)(=O)=O` the growth was 82.5% (inactive). With `CCOCCc1c(O)nc(SC)[nH]c1=O` the growth was 93.3% (inactive). For `CCCCCCCCCCCCCCCC(=O)OC[C@@]1(O)C[C@@]23CC[C@@H]4C(C)(C)CCC[C@@]4(C)[C@@H]2CC[C@H]1C3`, the growth was 73.3% (inactive). With `Oc1c(C(Nc2ccccc2)c2ccccc2)ccc2cccnc12` (stereo not given) the growth was 15.7% (inactive). `O=C1C=CC2(NN=C(c3ccccc3)N2c2ccc(Cl)cc2)c2cccc(O)c21` (stereo not given) was tested, and the growth was 23.5% (inactive). `CCN(CC)CCOC(=O)Nc1c(C(C)C)cccc1C(C)C` was tested, and the growth was 101% (inactive). `CN(C)CCCN(CCC1CCCCC1)CCC1CCCCC1` was tested, and the growth was 30.1% (inactive). For `Fc1ccccc1Nc1n[nH]c(=S)s1`, the growth was 112% (inactive). `C=C(C)[C@@H]1CC[C@]2(COCCCNCCCN)CC[C@]3(C)[C@H](CC[C@@H]4[C@@]5(C)CC[C@H](OCCCN)C(C)(C)[C@@H]5CC[C@]43C)[C@@H]12` was tested, and the growth was 48.2% (inactive). In the case of `O=S(=O)(OCCO)c1ccccc1`, the growth is reported as 107% (inactive). `CCCCc1oc2ccccc2c1C(=O)c1cc(I)c(OCCN(CC)CC)c(I)c1` was tested, and the growth was -62.9% (active).
